# Assay results taken from PubChem BioAssay AID588496 (NMMLSC, 2011).
# This is one part of the list. The source made the active and inactive calls.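 Rule for the calls: active = compounds that dim the fluorescent label, raw bead signal shifting by over 33 units between lowest and highest dose; inactive = the rest.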
# Assay: bead-bound aptamer signal quenching artefacts – biochemical, powder set 1, flow cytometry, artefact control for GRK2 aptamer binding project, dose response (AID 588496)
# Conditions: Bead-bound FAM RNA aptamer fluorescence quenching; MCF span: fluorescence change max-min concentration, stronger effect = higher value; fluorescence ratio to DMSO: at 11.1 µM, stronger effect = lower value
SMILES,MCF span,fluorescence ratio to DMSO
O=C(CCS(=O)(=O)c1ccc(Br)cc1)NCCc1ccc(Cl)cc1,3.2,99% (inactive)
COc1ccc(Cl)cc1NC(=O)CCS(=O)(=O)c1ccc(Br)cc1,-1.1,98% (inactive)
